Data on 16 sequences can be found in publication PMC3315485, “Probing the Informational and Regulatory Plasticity of a Transcription Factor DNA–Binding Domain”.

Assay in all cases: MITOMI; MITOMI, 295 K (22 C); buffer, salt and pH not stated in the material; high values mean tight binding
Details in all cases: protein: ivt; label: fluorescent; dsDNA, one strand shown

For one test, the target named is T1, MarA wild type (WQR) (Escherichia coli, UniProt P0ACH5 1-127).
T1 sequence: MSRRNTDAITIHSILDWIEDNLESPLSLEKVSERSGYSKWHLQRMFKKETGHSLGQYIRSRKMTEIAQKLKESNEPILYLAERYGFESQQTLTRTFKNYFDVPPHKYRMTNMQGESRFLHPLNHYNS
Summed up: (§1)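 Each fluorescently labelled MarA protein variant, made by in vitro transcription and translation with the RTS E. coli HY kit plus tRNA-lys-bodipy-fl, was tested by MITOMI against 64 synthesized mar binding site variants. Protein and DNA fluorescence were read on Genepix at 295K. Association constants, measured by MITOMI, are reported for each site relative to the highest-affinity site for the same protein variant.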

In a further test the target is T2, MarA RQR (Escherichia coli, UniProt P0ACH5 1-127, W40R).
T2 sequence: T1 sequence with W40R
Summed up:
as §1

The target in the next test is T3, MarA RTR (Escherichia coli, UniProt P0ACH5 1-127, W40R;Q43T).
T3 sequence: T1 sequence with W40R, Q43T
In short, it runs like this:
as §1

Another test concerns the target T4, MarA SAR (Escherichia coli, UniProt P0ACH5 1-127, W40S;Q43A).
T4 sequence: T1 sequence with W40S, Q43A
In short, it runs like this: as §1

The target in the next test is T5, MarA TRR (Escherichia coli, UniProt P0ACH5 1-127, W40T;Q43R).
T5 sequence: T1 sequence with W40T, Q43R
Summed up:
as §1

Residue numbers refer to the chain shown, from its start.

As for ATGAGCCGTTTTGCTAAAT, the binding signal in the test with MarA wild type (WQR) was 0.237 Ka relative to the best site of the variant; with MarA RQR, 0.107 Ka relative to the best site of the variant; in the test with MarA RTR, 0.27 Ka relative to the best site of the variant; in the test with MarA SAR, 1 Ka relative to the best site of the variant; with MarA TRR, 0.448 Ka relative to the best site of the variant.

As for ATGTTACGTTTTGCTAAAT, the binding signal with MarA wild type (WQR) was 0.288 Ka relative to the best site of the variant; in the test with MarA RQR, 0.135 Ka relative to the best site of the variant; in the test with MarA RTR it was 0.177 Ka relative to the best site of the variant; with MarA SAR, 0.202 Ka relative to the best site of the variant; in the test with MarA TRR it was 0.518 Ka relative to the best site of the variant.

Consider ATGGTACGTTTTGCTAAAT, for which the binding signal with MarA wild type (WQR) was 0.294 Ka relative to the best site of the variant; in the test with MarA RQR, 0.124 Ka relative to the best site of the variant; with MarA RTR, 0.222 Ka relative to the best site of the variant; with MarA SAR, 0.797 Ka relative to the best site of the variant; in the test with MarA TRR, 0.39 Ka relative to the best site of the variant.

Consider ATGCGGCGTTTTGCTAAAT, for which the binding signal was 0.318 Ka relative to the best site of the variant with MarA wild type (WQR); 0.0951 Ka relative to the best site of the variant in the test with MarA RQR; 0.255 Ka relative to the best site of the variant in the test with MarA RTR; 0.379 Ka relative to the best site of the variant in the test with MarA SAR; 0.501 Ka relative to the best site of the variant in the test with MarA TRR.

Turning to ATGGTTCGTTTTGCTAAAT, the binding signal is 0.203 Ka relative to the best site of the variant with MarA wild type (WQR); 0.13 Ka relative to the best site of the variant in the test with MarA RQR; 0.189 Ka relative to the best site of the variant with MarA RTR; 0.805 Ka relative to the best site of the variant with MarA SAR; 0.368 Ka relative to the best site of the variant with MarA TRR.

Regarding ATGAGTCGTTTTGCTAAAT, the binding signal is 0.239 Ka relative to the best site of the variant in the test with MarA wild type (WQR); 0.136 Ka relative to the best site of the variant with MarA RQR; 0.173 Ka relative to the best site of the variant with MarA RTR; 0.944 Ka relative to the best site of the variant in the test with MarA SAR; 0.446 Ka relative to the best site of the variant with MarA TRR.

Consider ATGCACCGTTTTGCTAAAT, for which the binding signal in the test with MarA wild type (WQR) is 0.261 Ka relative to the best site of the variant; with MarA RQR, 0.132 Ka relative to the best site of the variant; with MarA RTR, 0.202 Ka relative to the best site of the variant; in the test with MarA SAR, 0.497 Ka relative to the best site of the variant; in the test with MarA TRR, 0.449 Ka relative to the best site of the variant.

Regarding ATGCAGCGTTTTGCTAAAT, the binding signal in the test with MarA wild type (WQR) was 0.293 Ka relative to the best site of the variant; with MarA RQR, 0.105 Ka relative to the best site of the variant; with MarA RTR, 0.149 Ka relative to the best site of the variant; in the test with MarA SAR it was 0.357 Ka relative to the best site of the variant; with MarA TRR it was 0.477 Ka relative to the best site of the variant.

Regarding ATGCTACGTTTTGCTAAAT, the binding signal was 0.363 Ka relative to the best site of the variant with MarA wild type (WQR); 0.117 Ka relative to the best site of the variant with MarA RQR; 0.285 Ka relative to the best site of the variant in the test with MarA RTR; 0.491 Ka relative to the best site of the variant with MarA SAR; 0.571 Ka relative to the best site of the variant with MarA TRR.

As for ATGCGCCGTTTTGCTAAAT, the binding signal in the test with MarA wild type (WQR) is 0.223 Ka relative to the best site of the variant; with MarA RQR, 0.154 Ka relative to the best site of the variant; with MarA RTR it was 0.178 Ka relative to the best site of the variant; with MarA SAR, 0.602 Ka relative to the best site of the variant; in the test with MarA TRR, 0.457 Ka relative to the best site of the variant.

On to ATGACACGTTTTGCTAAAT, for which the binding signal with MarA wild type (WQR) was 0.709 Ka relative to the best site of the variant; in the test with MarA RQR, 0.337 Ka relative to the best site of the variant; with MarA RTR, 0.249 Ka relative to the best site of the variant; in the test with MarA SAR, 0.637 Ka relative to the best site of the variant; with MarA TRR it was 0.369 Ka relative to the best site of the variant.

In the case of ATGTTTCGTTTTGCTAAAT, the binding signal with MarA wild type (WQR) was 0.217 Ka relative to the best site of the variant; in the test with MarA RQR, 0.214 Ka relative to the best site of the variant; with MarA RTR it was 0.716 Ka relative to the best site of the variant; with MarA SAR, 0.21 Ka relative to the best site of the variant; with MarA TRR, 0.539 Ka relative to the best site of the variant.

ATGGAACGTTTTGCTAAAT: the binding signal with MarA wild type (WQR) was 0.299 Ka relative to the best site of the variant; with MarA RQR, 0.208 Ka relative to the best site of the variant; in the test with MarA RTR, 0.23 Ka relative to the best site of the variant; in the test with MarA SAR, 0.646 Ka relative to the best site of the variant; with MarA TRR, 0.432 Ka relative to the best site of the variant.

As for ATGGACCGTTTTGCTAAAT, the binding signal with MarA wild type (WQR) was 0.196 Ka relative to the best site of the variant; with MarA RQR it was 0.106 Ka relative to the best site of the variant; with MarA RTR, 0.154 Ka relative to the best site of the variant; with MarA SAR, 0.573 Ka relative to the best site of the variant; in the test with MarA TRR, 1 Ka relative to the best site of the variant.

As to ATGCCCCGTTTTGCTAAAT, the binding signal was 0.272 Ka relative to the best site of the variant with MarA wild type (WQR); 0.294 Ka relative to the best site of the variant in the test with MarA RQR; 0.243 Ka relative to the best site of the variant with MarA RTR; 0.492 Ka relative to the best site of the variant in the test with MarA SAR; 0.397 Ka relative to the best site of the variant with MarA TRR.

In the case of ATGCGTCGTTTTGCTAAAT, the binding signal in the test with MarA wild type (WQR) was 0.26 Ka relative to the best site of the variant; with MarA RQR, 0.144 Ka relative to the best site of the variant; with MarA RTR, 0.153 Ka relative to the best site of the variant; in the test with MarA SAR, 0.552 Ka relative to the best site of the variant; with MarA TRR, 0.435 Ka relative to the best site of the variant.
